Test results reported in PubChem BioAssay (NCATS).
The source made the active and inactive calls. Calls follow the shape of the dose curve; as a rule, active = well fitted activation curve with a large enough effect; inconclusive = small, poorly fitted or top-dose-only effect; inactive = no such curve, though single readings can be large or run the other way.

What follows are molecules tested against Cytochrome P450 3A4 (Homo sapiens) (UniProt P08684) (assay: qHTS Assay for Activators of Cytochrome P450 3A4 (AID 885; also: nearly all actives have a fitted effect of over 65% in size)). Details: recombinant CYP3A4, Luciferin-PPXE luminescence, 60 min; series mostly up to 57.1 µM.
Procedure, shortened: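 CYP3A4 activity: Luciferin-PPXE O-dealkylation, 25uM substrate, 200mM KPO4, RT throughout. Read-out is luciferase luminescence; higher values reflect activation.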

Chain of Cytochrome P450 3A4 (Homo sapiens) (P08684 whole entry, looked up): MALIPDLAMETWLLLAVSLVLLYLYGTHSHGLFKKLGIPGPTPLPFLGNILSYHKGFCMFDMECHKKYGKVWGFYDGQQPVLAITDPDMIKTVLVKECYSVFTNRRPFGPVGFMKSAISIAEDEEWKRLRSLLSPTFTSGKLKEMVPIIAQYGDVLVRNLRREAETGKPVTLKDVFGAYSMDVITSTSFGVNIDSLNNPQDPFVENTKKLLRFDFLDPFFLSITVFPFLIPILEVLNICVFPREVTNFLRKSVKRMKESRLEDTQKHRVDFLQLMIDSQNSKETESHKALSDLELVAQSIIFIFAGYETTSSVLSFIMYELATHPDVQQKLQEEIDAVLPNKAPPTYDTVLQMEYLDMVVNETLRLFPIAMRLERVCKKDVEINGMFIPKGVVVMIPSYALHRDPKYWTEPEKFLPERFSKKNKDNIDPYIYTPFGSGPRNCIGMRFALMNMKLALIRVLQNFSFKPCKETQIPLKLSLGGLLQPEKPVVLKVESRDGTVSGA

Potency, inactive:
Clc1ccc(C2[C@H]3CN(CC4CCCCC4)[C@H](c4ccccc4)C34CC2(c2ccccc2)C4)cn1 (some centres undefined)
COC(=O)[C@@H]1C[C@@H]2CC[C@@H](O)C[C@@H]2N1Cc1ccc(C(F)(F)F)cc1
COC(=O)[C@@H]1C[C@H]2CC[C@H](O)C[C@H]2N1Cc1ccc(C(F)(F)F)cc1
COC(=O)[C@@H]1C[C@H]2CC[C@H](O)C[C@H]2N1Cc1ccc(-c2ccccc2)cc1
COC(=O)c1ccc(C23CC4(C2)[C@H](CN(C)[C@@H]4c2ccccc2)C3c2ccc(Cl)nc2)cc1 (some centres undefined)
COC(=O)c1cccc(C23CC4(C2)[C@H](CN(Cc2ccc(-c5ccccc5)cc2)[C@@H]4c2ccccc2)C3c2ccccc2)c1 (some centres undefined)
COC(=O)N1C2(C=CC1(C)C(=O)NCc1ccc(N(C)C)cc1)CCCCC2 (centres undefined)
COC(=O)c1cccc(C23CC4(C2)[C@H](CN(CC2CCCCC2)[C@@H]4c2ccccc2)C3c2ccc(C(F)(F)F)cc2)c1 (some centres undefined)
COC(=O)c1ccc(C23CC4(C2)[C@H](CN(C)[C@@H]4c2ccccc2)C3c2ccccc2)cc1 (some centres undefined)
Cc1ccc2oc(=O)c3c4cc(O)c(O)c(C)c4oc3c2c1

Activity change, positive = activation, inactive:
CC(C)CO/N=C1/C[C@@H](O)[C@@H](O)[C@@H]2[C@@H]3C(=O)N(Cc4ccc5c(c4)OCO5)C(=O)[C@H]3CC[C@@H]12 -50.2% [at 11.4 µM]
COc1cccc([C@H](O)Cn2cc(-c3cccc(CON=C(C)C)c3)nn2)c1 -43.8% [at 11.4 µM]
CO[C@H]1COC(=O)[C@H]2CCCN2C(=O)C/C=C\[C@@H](C)[C@H](OC)COC(=O)[C@@H](OCc2ccccc2)/C=C\[C@@H]1C -30.9% [at 11.4 µM]
C#CCCCO/N=C1/C[C@@H](O)[C@@H](O)[C@@H]2[C@@H]3C(=O)N(C[C@@H]4CCCO4)C(=O)[C@H]3CC[C@@H]12 -39.4% [at 11.4 µM]
